# According to PubChem BioAssay AID1942 (Johns Hopkins Ion Channel Center, 2009):
# Among all 2,400 compounds or so, about 580 (24%) were called active.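 Rule for the calls: active = activity change at or above the mean plus 3 SD of buffer wells without dofetilide, per plate; inactive = the rest.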 Only a sample is shown.
# Target: Potassium voltage-gated channel subfamily KQT member 2 (Rattus norvegicus) (UniProt O88943)
# Experiment: rat KCNQ2 channel activation by compounds alone, confirmation, counter-screen for hERG block protector project, cell-based, CHO, FluxOR thallium flux (AID 1942);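 note: normalized value minus buffer-control mean plus three SD of buffer wells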
# Details: CHO-KCNQ2 cells, FluxOR thallium flux fluorescence; at 10 µM; stronger effect = higher value
# Chain of Potassium voltage-gated channel subfamily KQT member 2 (Rattus norvegicus) (O88943 whole entry, looked up): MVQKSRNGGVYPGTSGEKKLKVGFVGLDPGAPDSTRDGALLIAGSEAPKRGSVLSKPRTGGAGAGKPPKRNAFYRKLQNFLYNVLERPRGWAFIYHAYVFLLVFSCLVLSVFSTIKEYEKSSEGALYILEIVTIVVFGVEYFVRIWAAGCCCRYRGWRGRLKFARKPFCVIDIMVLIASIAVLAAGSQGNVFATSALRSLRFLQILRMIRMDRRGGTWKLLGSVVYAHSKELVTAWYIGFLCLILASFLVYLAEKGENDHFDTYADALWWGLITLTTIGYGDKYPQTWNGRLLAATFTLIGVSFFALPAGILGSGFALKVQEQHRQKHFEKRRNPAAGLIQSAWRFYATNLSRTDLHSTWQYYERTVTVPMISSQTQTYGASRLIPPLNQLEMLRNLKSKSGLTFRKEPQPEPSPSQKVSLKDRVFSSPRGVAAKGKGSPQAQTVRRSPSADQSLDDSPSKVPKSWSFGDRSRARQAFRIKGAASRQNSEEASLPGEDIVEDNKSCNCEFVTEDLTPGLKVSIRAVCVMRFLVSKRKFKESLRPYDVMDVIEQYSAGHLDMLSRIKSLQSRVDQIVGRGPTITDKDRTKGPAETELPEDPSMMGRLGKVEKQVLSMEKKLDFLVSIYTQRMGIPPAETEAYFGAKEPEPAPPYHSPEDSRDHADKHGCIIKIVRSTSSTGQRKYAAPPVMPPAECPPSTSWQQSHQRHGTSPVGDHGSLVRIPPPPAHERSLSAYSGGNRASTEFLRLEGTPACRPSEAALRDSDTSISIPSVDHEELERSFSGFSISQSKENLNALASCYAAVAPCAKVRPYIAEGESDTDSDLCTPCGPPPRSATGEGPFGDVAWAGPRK
row,SMILES,"activity change, less the hit threshold"
1,O=C(COC(=O)c1cc(NS(=O)(=O)c2cccs2)ccc1O)Nc1cc(Cl)ccc1Cl,-5.6% (inactive)
2,OC(CNCCc1ccc(C(F)(F)F)cc1)COc1cccc2ccccc12 (stereo not given),-39.6% (inactive)
3,S=c1nc(-c2ccc(Br)cc2)[nH]c2ccccc12,100% (active)
4,CCOc1ccc2nc(N3C(=O)/C(=C/c4ccc(Cl)cc4)NC3=S)sc2c1,-21.3% (inactive)
5,COc1ccc(C(=O)CSc2nnc3ccc(-c4ccccn4)nn23)cc1,-17.4% (inactive)
6,CCOc1ccc(/C=C2\CCc3ccccc3C2=O)cc1,-13.5% (inactive)
7,CCNC(=S)Nc1scc(-c2ccccc2)c1C(=O)OCC,10.6% (active)
8,O=C(COc1ccc2ccccc2c1Br)Nc1cccnc1,-22.1% (inactive)
9,Cc1ccc2[nH]c(=O)c(C(c3nnnn3C3CCCC3)N3CCCc4ccccc43)cc2c1 (stereo not given),13.3% (active)
10,COc1ccccc1C(=O)NNC(=O)C(=O)NC(C)(C)C,16.8% (active)
11,O=C1C(=O)N(CCN2CCOCC2)C(c2cccnc2)/C1=C(/O)c1ccc(Cl)cc1 (stereo not given),-17.6% (inactive)
12,CCOC(=O)C1=NN(C(=O)c2ccccc2)C(O)(c2ccc(C)cc2)C1 (stereo not given),2.6% (active)
13,Cc1ccc(C(=O)COC(=O)C2CCC2)cc1,2.2% (active)
14,CC12CCC(C(=O)OC3CCCCC3)(OC1=O)C2(C)C (stereo not given),-26.6% (inactive)
15,Cc1ccc(-n2ccc(=O)c(C(=O)Nc3ccc(S(=O)(=O)Nc4nccs4)cc3)n2)cc1,-13.6% (inactive)
16,COCCCNC(=O)CC(NS(=O)(=O)c1ccc(F)cc1)c1ccc(OC)cc1 (stereo not given),-22.5% (inactive)
17,C=CCn1c(O)c(N=NC(=S)Nc2ccc(OC)c(Cl)c2)c2ccccc21,3.8% (active)
18,CC(Oc1ccc(Cl)cc1)/C(N)=N/O (stereo not given),-19.6% (inactive)
19,O=c1c2cc(Br)ccc2nc(-c2cccc(C(F)(F)F)c2)n1O,126% (active)
20,COc1ccc(N(CC(=O)N2CCN(Cc3ccccc3)CC2)S(C)(=O)=O)cc1OC,-16.5% (inactive)
21,Cc1ccc(/C(O)=C2\C(=O)C(=O)N(Cc3cccnc3)C2c2ccccc2[N+](=O)[O-])cc1 (stereo not given),-16% (inactive)
22,Cc1cc(Cl)c(S(N)(=O)=O)cc1OCC(=O)NC1CCCCC1,-7.9% (inactive)
23,O=C(CNC(=O)c1ccccc1)NCc1ccc(Cl)cc1,-10.7% (inactive)
24,Cc1ccc(C(C)C)cc1OCC(=O)Nc1ccc(N2CCCCC2)cc1,-13.5% (inactive)
25,O=c1c2[nH]c3ccccc3c2nc2n1CCCS2,9.5% (active)

row,SMILES,"activity change, less the hit threshold"
1,CCOC(=O)c1c(C=O)c(C)n(Cc2ccccc2)c1C,-14.5% (inactive)
2,COC(=O)c1ccnc(/C=N/O)c1,-13% (inactive)
3,CC1Cc2ccccc2N1C(=S)NC(=O)c1ccc(Cl)cc1Cl (stereo not given),52.5% (active)
4,CCOC(=O)C1=C(c2ccccc2)NC(=O)NC1c1ccc(OC)c(OC)c1 (stereo not given),-25.1% (inactive)
5,CCC1(C)Cc2c(sc3nc(SC)[nH]c(=S)c23)CO1 (stereo not given),101% (active)
6,Cc1ccc(NS(=O)(=O)c2ccc(NC(=O)c3ccccc3C(=O)O)cc2)cc1C,-17% (inactive)
7,Cc1c(/C=C2\SC(=O)N(CC(=O)Nc3ccc4c(c3)OCO4)C2=O)c2ccccc2n1C,-15.7% (inactive)
8,Cc1ccc(S(=O)(=O)n2cnc3ccccc32)c(C)c1,-9% (inactive)
9,CC(C)(C)SCCNC(=O)CN1C(=O)c2ccccc2S1(=O)=O,-13.2% (inactive)
10,CC(C)(C)c1ccc(/C=N/NC(=S)Nc2cccnc2)cc1,-14% (inactive)
11,COc1ccc(C2CC(c3ccc(Cl)cc3Cl)Nc3nc(N)nn32)cc1OC (stereo not given),-21.7% (inactive)
12,CCCCC(=O)Nc1ccc(NCc2ccc(C)s2)cc1,42.5% (active)
13,COc1ccc(C(=O)NN/C(C)=C/C(=O)c2ccccc2)cc1,-25.7% (inactive)
14,C=CCNC(=S)Nc1sc2c(c1C(=O)OCC)CC(C)(CC)OC2 (stereo not given),15.9% (active)
15,Cc1ccc(C(C)C)cc1S(=O)(=O)NC1CC(C)(C)NC(C)(C)C1,-26% (inactive)
16,COc1ccc(Cl)cc1N(C)C(=O)CCNC(=O)Cn1cnc2ccccc2c1=O,-14.6% (inactive)
17,CC(C)(C)NS(=O)(=O)c1ccc(NC(=O)c2cc(-c3ccccc3)nc3ccccc23)cc1,-22% (inactive)
18,CCCN(CCC)C(=S)NC(=O)c1ccc(-c2ccccc2)cc1,91.4% (active)
19,O=[N+]([O-])c1ccc(Nc2ccc(Cl)cc2)nc1,3.5% (active)
20,CCCCNC(=O)c1onc(CSc2nc3ccccc3[nH]2)c1C(=O)NCCCC,-19% (inactive)
21,CC(C)(C)n1nnnc1C(c1cccs1)N1CCN(Cc2ccccc2)CC1 (stereo not given),-11.7% (inactive)
22,COc1cccc(C=NCCCN=Cc2cccc(OC)c2O)c1O,6% (active)
23,Cc1ccc(-n2c(=S)[nH]c3sc4c(c3c2=O)CCC4)cc1,0.2% (active)
24,CCOc1ccccc1NC(=O)C(=O)CC(=O)c1cccc(OC)c1,-8.6% (inactive)
25,Cc1ccc(Nc2nc(C)cs2)cc1,-9.5% (inactive)
